# Results reported in PubChem BioAssay (EPA / NIEHS).
# Inconclusive results are not listed. The source made the active and inactive calls. The calls were made as follows, unless noted: active = hit-call score of the fitted dose curve at least 0.9, where 1 is the maximum; inconclusive = response in the unintended direction; inactive = score below 0.9.
# Key:
# [1] = target: human RAR-related Orphan Receptor gamma (RORg), RORC (gene 6097) (UniProt P51449); test: ATG_RORg_TRANS: Attagene TRANS-FACTORIAL HepG2 Assay for human RAR-related Orphan Receptor gamma (RORg) (AID 2283011);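 as to AC50: potency for induction of reporter transcripts above DMSO so activators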
# In short: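 Reporter transcripts from a transfected RORg-GAL4 chimera in HepG2 cells were quantified 24 h after dosing by RT-PCR, 6-FAM labelling, HpaI digestion and capillary electrophoresis; increases over DMSO baseline were fitted.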
# [2] = target: Retinoic acid receptor RXR-alpha (Homo sapiens) (UniProt P19793); test: ATG_RXRa_TRANS: Attagene TRANS-FACTORIAL HepG2 Assay for human Retinoid X Receptor alpha (RXRa) (AID 2283012)
# In short: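 HepG2 cells transiently transfected with GAL4-UAS reporter units and chimeric RXRa-Gal4 protein, treated 24 h. Reporter mRNA measured by RT-PCR, fluorescent labelling, HpaI digestion and capillary electrophoresis. Induction fitted against DMSO.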
# [3] = target: human Retinoid X Receptor beta (RXRb), RXRB (gene 6257) (UniProt P28702); test: ATG_RXRb_TRANS: Attagene TRANS-FACTORIAL HepG2 Assay for human Retinoid X Receptor beta (RXRb) (AID 2283013)
# In short: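 HepG2 cells were transiently transfected with multiplexed GAL4-UAS reporters and a chimeric RXRb-Gal4 construct, then exposed for 24 h. Reporter mRNA was quantified by RT-PCR, FAM labeling, HpaI digestion and capillary electrophoresis; gain of signal was scored against DMSO.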
# [4] = read-out: E-selectin (Homo sapiens) (UniProt P16581); test: BSK_3C_Eselectin: BioMAP Diversity Plus: 3C Assay for Eselectin Biomarker Activity (AID 2283015; active = hit-call score of the fitted dose curve at least 0.9, where 1 is the maximum; inactive = score below 0.9;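 as to outcome: cell surface E-selectin protein quantified by ELISA 24 h after dosing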); settings: primary human endothelial cells (HUVEC); actives raise or lower the signal
# In short: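 E-selectin ELISA readout, fitted bidirectionally relative to DMSO, taken 24 h post-dosing in HUVEC cultures of the 3C system. Overt cytotoxicity tracked with sulforhodamine B staining of parallel wells.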
# [5] = read-out: Interleukin-1 alpha (IL1a), IL1A (gene 3552); test: BSK_BE3C_IL1a: BioMAP Diversity Plus: BE3C Assay for Interleukin-1 alpha (IL1a) Biomarker Activity (AID 2283016; active = hit-call score of the fitted dose curve at least 0.9, where 1 is the maximum; inactive = score below 0.9); settings: primary human bronchial epithelial cells; actives raise or lower the signal
# In short: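 Human primary bronchial epithelial cells, 24 h chemical exposure; IL-1a quantified by ELISA, fitted bidirectionally against DMSO. Cytotoxicity assessed in parallel by SRB total-protein staining at the time of measurement.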
# [6] = read-out: Monocyte Chemoattractant Protein-1 (MCP1), CCL2 (gene 6347); test: BSK_3C_MCP1: BioMAP Diversity Plus: 3C Assay for Monocyte Chemoattractant Protein-1 (MCP1) Biomarker Activity (AID 2283017; active = hit-call score of the fitted dose curve at least 0.9, where 1 is the maximum; inactive = score below 0.9); settings: primary human endothelial cells (HUVEC); actives raise or lower the signal
# In short: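 MCP-1 was measured by ELISA 24 h after dosing in primary HUVEC 3C cultures and fitted in both directions relative to DMSO; cytotoxicity was checked by SRB total-protein staining in parallel wells.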
# [7] = read-out: Human Leukocyte Antigen - DR isotype (HLADR), HLA-DRA (gene 3122); test: BSK_3C_HLADR: BioMAP Diversity Plus: 3C Assay for Human Leukocyte Antigen - DR isotype (HLADR) Biomarker Activity (AID 2283019; active = hit-call score of the fitted dose curve at least 0.9, where 1 is the maximum; inactive = score below 0.9;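 as to outcome: ELISA of cell-surface HLA-DR on HUVEC 24 h after dosing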); settings: primary human endothelial cells (HUVEC); actives raise or lower the signal
# In short: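 Bidirectional fitting against DMSO was applied to the HLA-DR ELISA signal from human umbilical vein endothelial cells, 24 h post-dose. Cytotoxicity came from parallel SRB total-protein staining; 3C proliferation was counted by SRB at 48 h.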
# [8] = read-out: Interleukin-8 (IL8), CXCL8 (gene 3576); test: BSK_3C_IL8: BioMAP Diversity Plus: 3C Assay for Interleukin-8 (IL8) Biomarker Activity (AID 2283020; active = hit-call score of the fitted dose curve at least 0.9, where 1 is the maximum; inactive = score below 0.9); settings: primary human endothelial cells (HUVEC); actives raise or lower the signal
# In short: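 Primary human umbilical vein endothelial cells were dosed for 24 h. IL-8 was quantified by ELISA and fitted bidirectionally against DMSO. Cytotoxicity was assessed in parallel cultures by SRB staining at 560 nm.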
# [9] = read-out: Monokine induced gamma interferon (MIG), CXCL9 (gene 4283); test: BSK_3C_MIG: BioMAP Diversity Plus: 3C Assay for Monokine induced gamma interferon (MIG) Biomarker Activity (AID 2283021; active = hit-call score of the fitted dose curve at least 0.9, where 1 is the maximum; inactive = score below 0.9;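 as to AC50: MIG protein level measured by immunoassay in the treated endothelial cultures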); settings: primary human endothelial cells (HUVEC); actives raise or lower the signal
# In short: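 HUVEC primary endothelial cultures dosed with chemical; MIG quantified by ELISA at 24 h. Data fitted bidirectionally against DMSO control, with parallel SRB total-protein staining for cytotoxicity.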
# [10] = target: human Thyroid Receptor alpha (THRa1), THRA (gene 7067) (UniProt P10827); test: ATG_THRa1_TRANS: Attagene TRANS-FACTORIAL HepG2 Assay for human Thyroid Receptor alpha (THRa1) (AID 2283014)
# In short: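 Transcripts from GAL4-UAS-driven reporters, measured after 24 h compound exposure by RT-PCR plus capillary electrophoresis of 6-FAM-labeled fragments, were fitted for gain of signal relative to DMSO. Cells: transiently transfected HepG2 expressing NR-Gal4 chimeras.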
# Retinoic acid receptor RXR-alpha (Homo sapiens), sequence (P19793 whole entry, looked up, the tested form may be a part): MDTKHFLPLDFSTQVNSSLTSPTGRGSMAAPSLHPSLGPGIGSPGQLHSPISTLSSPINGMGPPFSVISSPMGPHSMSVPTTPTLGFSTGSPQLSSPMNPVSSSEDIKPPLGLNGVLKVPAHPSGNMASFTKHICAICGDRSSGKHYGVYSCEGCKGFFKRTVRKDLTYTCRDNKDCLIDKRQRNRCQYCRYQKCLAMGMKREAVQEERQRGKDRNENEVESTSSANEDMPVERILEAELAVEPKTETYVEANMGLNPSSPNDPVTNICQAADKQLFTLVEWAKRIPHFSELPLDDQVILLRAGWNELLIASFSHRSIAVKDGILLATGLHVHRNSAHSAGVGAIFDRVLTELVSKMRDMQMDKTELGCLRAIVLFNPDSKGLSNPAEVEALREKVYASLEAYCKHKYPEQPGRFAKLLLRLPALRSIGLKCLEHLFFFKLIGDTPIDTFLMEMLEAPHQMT
# human RAR-related Orphan Receptor gamma (RORg), RORC (gene 6097), sequence (P51449 whole entry, looked up, the tested form may be a part): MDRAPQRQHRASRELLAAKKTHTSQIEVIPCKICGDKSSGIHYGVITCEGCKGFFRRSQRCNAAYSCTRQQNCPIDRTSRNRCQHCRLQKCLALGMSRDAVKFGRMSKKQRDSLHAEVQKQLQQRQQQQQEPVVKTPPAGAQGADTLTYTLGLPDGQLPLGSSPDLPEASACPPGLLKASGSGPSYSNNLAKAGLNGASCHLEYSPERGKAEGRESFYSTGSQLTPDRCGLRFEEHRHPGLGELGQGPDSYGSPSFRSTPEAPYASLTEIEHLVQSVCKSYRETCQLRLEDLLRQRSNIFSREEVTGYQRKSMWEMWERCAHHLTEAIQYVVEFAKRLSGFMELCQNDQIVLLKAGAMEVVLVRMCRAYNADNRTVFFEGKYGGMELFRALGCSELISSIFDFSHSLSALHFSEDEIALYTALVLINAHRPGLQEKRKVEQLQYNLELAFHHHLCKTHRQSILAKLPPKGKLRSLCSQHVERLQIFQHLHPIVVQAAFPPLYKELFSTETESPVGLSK
# E-selectin (Homo sapiens), sequence (P16581 whole entry, looked up): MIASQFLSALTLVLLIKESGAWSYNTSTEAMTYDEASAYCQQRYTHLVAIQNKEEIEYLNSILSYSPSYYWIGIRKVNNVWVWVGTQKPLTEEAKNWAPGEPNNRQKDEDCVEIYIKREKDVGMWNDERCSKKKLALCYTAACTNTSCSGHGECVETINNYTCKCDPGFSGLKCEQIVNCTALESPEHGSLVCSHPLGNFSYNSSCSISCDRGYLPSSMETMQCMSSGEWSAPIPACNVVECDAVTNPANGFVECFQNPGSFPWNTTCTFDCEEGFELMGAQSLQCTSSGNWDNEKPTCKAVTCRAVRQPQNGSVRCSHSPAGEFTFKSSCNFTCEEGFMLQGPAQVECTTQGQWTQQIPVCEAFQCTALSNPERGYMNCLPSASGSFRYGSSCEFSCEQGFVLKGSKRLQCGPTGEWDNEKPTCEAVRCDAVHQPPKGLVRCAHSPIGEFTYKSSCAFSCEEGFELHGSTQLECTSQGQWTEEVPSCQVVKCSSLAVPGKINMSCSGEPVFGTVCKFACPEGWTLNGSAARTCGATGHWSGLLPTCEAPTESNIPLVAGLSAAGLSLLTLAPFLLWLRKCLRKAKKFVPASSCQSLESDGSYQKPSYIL
# human Thyroid Receptor alpha (THRa1), THRA (gene 7067), sequence (P10827 whole entry, looked up, the tested form may be a part): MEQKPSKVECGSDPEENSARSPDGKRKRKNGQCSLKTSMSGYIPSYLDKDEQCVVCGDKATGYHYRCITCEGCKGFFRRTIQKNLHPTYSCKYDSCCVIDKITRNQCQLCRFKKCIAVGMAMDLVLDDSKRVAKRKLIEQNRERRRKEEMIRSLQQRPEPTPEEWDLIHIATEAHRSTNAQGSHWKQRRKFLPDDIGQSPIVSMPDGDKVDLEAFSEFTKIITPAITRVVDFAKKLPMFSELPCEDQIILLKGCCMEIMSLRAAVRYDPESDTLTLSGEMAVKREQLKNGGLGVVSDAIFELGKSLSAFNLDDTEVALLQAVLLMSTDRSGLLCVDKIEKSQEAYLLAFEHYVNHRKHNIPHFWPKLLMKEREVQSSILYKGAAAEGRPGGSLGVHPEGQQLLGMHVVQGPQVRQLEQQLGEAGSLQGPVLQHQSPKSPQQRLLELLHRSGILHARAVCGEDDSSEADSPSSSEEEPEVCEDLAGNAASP
# human Retinoid X Receptor beta (RXRb), RXRB (gene 6257), sequence (P28702 whole entry, looked up, the tested form may be a part): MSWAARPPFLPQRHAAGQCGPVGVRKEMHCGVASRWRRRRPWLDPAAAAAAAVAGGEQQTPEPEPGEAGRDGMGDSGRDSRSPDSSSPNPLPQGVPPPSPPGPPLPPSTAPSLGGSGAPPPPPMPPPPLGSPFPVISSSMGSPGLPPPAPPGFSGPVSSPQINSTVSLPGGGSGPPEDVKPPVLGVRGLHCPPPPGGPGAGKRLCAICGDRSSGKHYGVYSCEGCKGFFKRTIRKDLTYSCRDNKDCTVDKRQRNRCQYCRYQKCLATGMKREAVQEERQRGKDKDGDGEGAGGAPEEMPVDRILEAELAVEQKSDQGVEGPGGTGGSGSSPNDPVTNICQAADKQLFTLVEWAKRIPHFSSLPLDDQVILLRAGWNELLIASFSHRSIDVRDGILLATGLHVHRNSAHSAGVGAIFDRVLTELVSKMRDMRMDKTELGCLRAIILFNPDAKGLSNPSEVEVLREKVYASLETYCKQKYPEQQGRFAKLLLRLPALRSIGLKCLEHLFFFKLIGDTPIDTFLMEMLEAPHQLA
smiles,measurement,setting,value
Nc1ccc2cc3ccccc3cc2c1,outcome,[1],inactive
same,outcome,[2],inactive
OCCNCc1ccccc1,outcome,[1],inactive
same,outcome,[2],inactive
CC(=O)OCC(C)OC(C)=O (stereo unspecified),outcome,[1],inactive
Cc1cc(C)c(C(=O)O)c(C)c1,outcome,[1],inactive
C=COCCCC,outcome,[1],inactive
O=c1n(CCO)c(=O)n(CCO)c(=O)n1CCO,outcome,[1],inactive
CCC(C)C=O (stereo unspecified),outcome,[1],inactive
same,outcome,[2],inactive
C[C@]12C=CC(=O)C=C1CC[C@@H]1[C@@H]2[C@@H](O)C[C@@]2(C)[C@H]1CC[C@]2(O)C(=O)CO,outcome,[1],inactive
same,outcome,[2],inactive
CCCNC(=O)NS(=O)(=O)c1ccc(Cl)cc1,outcome,[1],inactive
same,outcome,[2],inactive
NC(CO)(CO)CO,outcome,[1],inactive
CC/C=C\C/C=C\C/C=C\CCCCCCCC(=O)O,outcome,[1],inactive
Cc1cccc(N)n1,outcome,[1],inactive
CC(=O)Nc1nnc(S(N)(=O)=O)s1,outcome,[1],inactive
C[Si](C)(CCCN)O[Si](C)(C)CCCN,outcome,[1],inactive
same,outcome,[2],inactive
NC(=O)OCC(COC(N)=O)c1ccccc1,outcome,[1],inactive
CC1=CC[C@H]2C[C@@H]1C2(C)C,outcome,[1],inactive
same,outcome,[2],inactive
Nc1cccc(C(F)(F)F)c1,outcome,[1],inactive
CCCCCCC(O)CO (stereo unspecified),outcome,[1],inactive
same,outcome,[2],inactive
c1ccc(CNCc2ccccc2)cc1,outcome,[1],inactive
C=CC(C)(C)C,outcome,[1],inactive
same,outcome,[2],inactive
CC(=O)OCc1ccco1,outcome,[1],inactive
CCCCCCCCCCCCCOP(=O)(O)O,outcome,[1],inactive
CC(C)(C)c1n[nH]c(=O)n(N)c1=O,outcome,[1],inactive
same,outcome,[2],inactive
CC1(C)[C@H]2CC[C@]1(C)C(=O)C2,outcome,[1],inactive
same,outcome,[2],inactive
CCCC(=O)OCc1ccccc1,outcome,[1],inactive
same,outcome,[2],inactive
CC(=O)Oc1ccc(C(C)=O)cc1,outcome,[1],inactive
same,outcome,[2],inactive
CC(=O)OC(C)C,outcome,[1],inactive
same,outcome,[2],inactive
CC(C)=CC1CC(C)CCO1 (stereo unspecified),outcome,[1],inactive
same,outcome,[2],inactive
COc1ccc(C(Cl)=C(c2ccc(OC)cc2)c2ccc(OC)cc2)cc1,outcome,[1],inactive
C=CC(=O)OCCOC(=O)C=C,outcome,[1],inactive
same,outcome,[2],inactive
same,outcome,[3],inactive
SCCc1cnccn1,outcome,[1],inactive
same,outcome,[2],inactive
COCC(C)N (stereo unspecified),outcome,[1],inactive
same,outcome,[2],inactive
C=C(C)c1cccc(C(C)(C)N=C=O)c1,outcome,[1],inactive
Cc1ccc([N+](=O)[O-])cc1S(=O)(=O)O,outcome,[1],inactive
O=c1[nH]c(=O)c2[nH]c(=O)[nH]c2[nH]1,outcome,[1],inactive
C=C(C)C(=O)OCCO,outcome,[1],inactive
CCOC(=O)[C@H](C)O,outcome,[1],inactive
same,outcome,[2],inactive
same,outcome,[3],inactive
CCOc1nc(F)cc2nc(S(=O)(=O)Nc3c(Cl)cccc3C(=O)OC)nn12,outcome,[1],inactive
same,outcome,[2],inactive
same,outcome,[3],inactive
same,outcome,[4],inactive
same,outcome,[5],inactive
same,outcome,[6],inactive
same,outcome,[7],inactive
same,outcome,[8],inactive
same,outcome,[9],inactive
NC(=O)C1CO1 (stereo unspecified),outcome,[1],inactive
same,outcome,[2],inactive
same,outcome,[3],inactive
COCCCOCCCOC,outcome,[1],inactive
same,outcome,[3],inactive
COc1ccc2nc(N)sc2c1,outcome,[1],inactive
same,outcome,[2],inactive
same,outcome,[4],inactive
same,outcome,[5],inactive
same,outcome,[6],inactive
same,outcome,[7],inactive
same,outcome,[8],inactive
same,outcome,[9],inactive
CCC(Cc1ccccc1)(C(=O)c1ccc(N2CCOCC2)cc1)N(C)C (stereo unspecified),outcome,[1],inactive
same,outcome,[2],inactive
same,outcome,[10],inactive
CC=CCO,outcome,[1],inactive
same,outcome,[2],inactive
same,outcome,[3],inactive
same,outcome,[10],inactive
CC(C)(C)C(=O)CCc1ccc(Cl)cc1,outcome,[1],inactive
same,outcome,[2],inactive
same,outcome,[3],inactive
same,outcome,[10],inactive
CCC(CO)CO,outcome,[1],inactive
same,outcome,[2],inactive
same,outcome,[3],inactive
CCCCCCC1(C)CCC(=O)O1 (stereo unspecified),outcome,[1],inactive
same,outcome,[3],inactive
C1=CCCC1,outcome,[1],inactive
same,outcome,[2],inactive
same,outcome,[3],inactive
same,outcome,[10],inactive
c1ccc2c(c1)ccc1cc3c(ccc4ccccc43)cc12,outcome,[1],inactive
same,outcome,[2],inactive
same,outcome,[3],inactive
same,outcome,[10],inactive
same,outcome,[4],inactive
same,outcome,[5],inactive
same,outcome,[6],inactive
same,outcome,[7],inactive
same,outcome,[8],inactive
same,outcome,[9],inactive
CCOCC(=O)O,outcome,[1],inactive
same,outcome,[2],inactive
same,outcome,[3],inactive
same,outcome,[10],inactive
O=Nc1ccc(O)cc1,outcome,[1],inactive
same,outcome,[2],inactive
same,outcome,[3],inactive
same,outcome,[10],inactive
same,outcome,[4],inactive
same,outcome,[5],inactive
same,outcome,[6],inactive
same,outcome,[7],inactive
same,outcome,[8],inactive
same,outcome,[9],inactive
O=C1C(N(CO)C(=O)NCO)N(CO)C(=O)N1CO (stereo unspecified),outcome,[1],inactive
same,outcome,[3],inactive
Cc1ccc(OC(=O)CC(C)C)cc1,outcome,[1],inactive
same,outcome,[2],inactive
same,outcome,[3],inactive
Cc1ccc(N/N=c2\c(=O)cc/c(=N/Nc3ccc(S(=O)(=O)O)cc3)c2=O)c(C)c1,outcome,[1],inactive
same,outcome,[2],inactive
same,outcome,[3],inactive
CC(=O)NS(=O)(=O)c1ccc(N)cc1,outcome,[1],inactive
same,outcome,[2],inactive
same,outcome,[3],inactive
C=CC(=O)OCC(Br)CBr (stereo unspecified),AC50,[1],176 µM (active)
same,outcome,[2],inactive
same,AC50,[4],20 µM (active)
same,AC50,[5],20 µM (active)
same,AC50,[6],31.8 µM (active)
same,AC50,[7],5.44 µM (active)
same,AC50,[8],20 µM (active)
same,AC50,[9],33 µM (active)
CO[Si](CCC1CCC2OC2C1)(OC)OC (stereo unspecified),outcome,[1],inactive
same,outcome,[2],inactive
same,outcome,[10],inactive
Cc1cccc(C(=O)O)c1,outcome,[1],inactive
same,outcome,[2],inactive
same,outcome,[3],inactive
CCOC(=O)c1ccc(N(C)C)cc1,outcome,[1],inactive
same,outcome,[3],inactive
